Assay [1] can be described thus: inhibitors of TNFa-induced NFkB p65 translocation, primary screen, imaging, HUVEC, MLSMR starter and 10KST1 sets (AID 438;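 active = inhibition above 20% together with a positive visual image hit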;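 also: compound added about 3h40 before a 20 min TNFalpha stimulation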;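 as to inhibition: signal is the nuclear over cytoplasmic p65 intensity ratio per well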). To be noted: HUVEC TNFa-induced p65 nuclear translocation; cell count: measured here: nuclei count (cytotoxicity indicator), at 2.08 µM; inhibition: at 2 µM, stronger effect = higher value, 0% TNFa-plus-vehicle, 100% no-TNFa wells.
The nature of assay [2]: reduction of polyQ htt aggregates in cells – imaging, exon1htt(103Q)mCFP cells, high-content imaging, primary screen (AID 483;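 active = visual image review flags a hit and inhibition of aggregation exceeds 20%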;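 also: compound exposure lasted 3 days before fixation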;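 as to nuclei count: percent of the per-plate median nuclei count of sample wells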). The conditions noted are these: exon1htt(103Q)mCFP cell line, aggregate imaging, at 2 µM; inhibition of aggregation: stronger effect = higher value; nuclei count: measured here: cell count, toxicity.
The nature of assay [3]: endothelial E-selectin expression blockers – imaging, HUVEC, immunofluorescence, MLSMR starter and 10KST1 sets, primary screen (AID 487).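 As to inhibition: signal is fraction of cell area covered by stained E-selectin grains.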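 As to nuclei count: 100% = median nuclei count of all wells on the same plate.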 The conditions noted are these: HUVEC TNFalpha-induced E-selectin immunofluorescence imaging, at 2 µM; inhibition: stronger effect = higher value; nuclei count: measured here: cell number, toxicity.
Assay [4] can be described thus: Primary imaging screen for DUSP6 inhibitors that restore phospho-Erk in transfected HeLa cells, chemical complementation (AID 609;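 active = compounds giving at least 50% inhibition in the cell-based MKP-3 phosphatase rescue imaging test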;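 as to inhibition: phospho-Erk level distribution per well compared with pooled transfected vehicle control wells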). To be noted: HeLa MKP-3 transfected, phospho-Erk imaging KS statistic, at 10 µM, cells stimulated with TPA for 15 min.
Assay [5] addresses Dual specificity protein phosphatase 6 (Homo sapiens) (UniProt Q16828). The assay is described as above. The conditions noted are these: HeLa MKP-3 transfected, phospho-Erk imaging KS statistic; at 10 µM; stronger effect = higher value; cells stimulated with TPA for 15 min.
Assay [6] concerns the target Voltage-gated potassium channel subunit beta-2 (Rattus norvegicus) (UniProt P62483). The assay is described as follows: inhibitors of rat Kvbeta2 reductase activity – biochemical, NADPH fluorescence, primary screen (AID 622;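 active = fluorescence slope higher than the sample average by over 3 SD, cut at about -0.22 in these data, passing the limit was not always enough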;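 also: slope of raw intensity against log time taken from 70 to 1610 s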). The conditions noted are these: recombinant KvBeta, 4-cyanobenzaldehyde reduction, at 10 µM, stronger effect = higher value.
Assay [7] has the same target. As to the kind of experiment: enhancers of rat Kvbeta2 NADPH turnover – biochemical, NADPH fluorescence, primary screen (AID 623;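 active = NADPH fluorescence slope more negative than the mean of all samples by about 3 SD, 99.7% confidence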;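 also: fluorescence intensity change per second fitted from 20 to 320 s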). To be noted: Recombinant KvBeta, NADPH fluorescence decrease slope, 10 min; at 10 µM; stronger effect = lower value.
For assay [8], the target named is Alpha-2C adrenergic receptor (Homo sapiens) (UniProt P18825). The assay is described as follows: compounds altering alpha2C-coupled GIRK flux – cell-based, HEK293 alpha2C/GIRK1/2, thallium flux, primary screen (AID 624;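 active = fluorescence slope after compound addition differing from the mean of all screened samples at 99.7% confidence, in either direction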;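 also: slope of fluorescence ratio to pre-addition baseline per second over 15 to 24 s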). To be noted: thallium flux BTC fluorescence, at 10 µM, actives lie on both sides.
The target of assay [9] is Muscarinic acetylcholine receptor M4 (Homo sapiens) (UniProt P08173). The assay is described as follows: M4-linked GIRK flux change, two-sided – cell-based, HEK293 M4/GIRK, thallium flux, BTC-AM, M4 allosteric agonist project, primary screen (AID 625;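 active = fluorescence slope after compound addition differing from the mean of all tested samples at 99.7% confidence, mostly higher but some lower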;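 also: thallium influx through GIRK channels coupled to M4 in HEK293 cells with BTC-AM dye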). To be noted: at 10 µM, actives lie on both sides.
Assay [10] is described as follows: inhibitors of larval lipid processing in zebrafish, primary screen, whole organism, PED6 fluorescence, gall bladder and intestine (AID 686;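 active = a full or partial loss of lipid-probe fluorescence in the fish gall bladder, intestine or both, judged by eye; inactive = no fluorescence loss, or compound toxic to the fish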;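 also: larvae 5 to 7 days old with five fish per well; signal comes from phospholipase A2 cleavage of quenched PED6 carried via bile; overnight exposure to compound and PED6 before scoring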). The conditions noted are these: Zebrafish larvae PED6 lipid processing, fluorescence scoring; screened at 20 µM (by protocol).
Assay [11] is described as follows: loss of swimming-algae plug formation – whole organism, Chlamydomonas reinhardtii, WT vs cilia-less mutant, absorbance, 96-well, primary screen (AID 463189;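 active = inhibition at or above 50% relative to wild type and mutant plate controls; inactive = inhibition below 50%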;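 also: 0% = wild type cc124 cells in DMSO and 100% = ciliumless bld1 mutant cells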). The conditions noted are these: Chlamydomonas reinhardtii gravitaxis, OD600 absorbance, 2 days; at 10 µM; stronger effect = higher value.
Assay [12] in a line: blockers of RIG-like receptor reporter activation – cell-based, Sendai virus stimulus, luciferase, 10K MLSCN set, TLR/RLR signaling modifier project, primary screen (AID 602276;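 active = inhibition at or above 50% at 10 µM; inactive = inhibition below 50%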;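 also: firefly luciferase from ISG56 promoter only with Renilla not read in this screen; 0% = Sendai virus plus DMSO and 100% = medium plus DMSO without virus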). To be noted: HEK293 RL24 IRF3 luciferase reporter, at 10 µM, stronger effect = higher value. (In general: A reporter such as luciferase makes a cellular process visible.)
Assay [13] is described as follows: TLR3 IRF3 reporter activation blockers – cell-based, poly I:C stimulus, luciferase, 10K MLSCN set, primary screen (AID 602277;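 active = inhibition of the reporter signal at or above 50%; inactive = inhibition below 50%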). To be noted: HEK293-TLR3 RL24 IRF3 luciferase reporter, at 10 µM, stronger effect = higher value.
Where [14] appears, read: measured here: cell density z-score.
Setting [15] is: measured here: nuclear c-Myc green intensity z-score.
Where [16] appears, read: measured here: nuclear pErk red intensity z-score, stronger effect = higher value.

Active and inactive are the calls of the source.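 The calls were made as follows, unless noted: active = visually confirmed hit in the image check and inhibition above 20%; inconclusive = visually confirmed hit but inhibition not above 20%; inactive = no visual hit in the image check.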

As a reminder, the inhibition is the drop in the measured response relative to a control, in per cent.

Sequence of Voltage-gated potassium channel subunit beta-2 (Rattus norvegicus) (P62483 whole entry, looked up): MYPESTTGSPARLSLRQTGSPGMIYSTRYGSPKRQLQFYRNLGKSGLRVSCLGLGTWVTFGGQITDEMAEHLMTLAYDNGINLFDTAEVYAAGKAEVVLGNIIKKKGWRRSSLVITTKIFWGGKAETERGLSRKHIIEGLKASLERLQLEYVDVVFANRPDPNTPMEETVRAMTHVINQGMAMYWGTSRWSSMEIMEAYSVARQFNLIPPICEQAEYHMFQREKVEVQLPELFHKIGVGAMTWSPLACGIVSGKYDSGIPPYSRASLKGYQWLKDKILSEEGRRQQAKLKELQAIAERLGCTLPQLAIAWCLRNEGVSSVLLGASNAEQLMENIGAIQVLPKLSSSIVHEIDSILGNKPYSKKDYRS
Sequence of Dual specificity protein phosphatase 6 (Homo sapiens) (Q16828 whole entry, looked up): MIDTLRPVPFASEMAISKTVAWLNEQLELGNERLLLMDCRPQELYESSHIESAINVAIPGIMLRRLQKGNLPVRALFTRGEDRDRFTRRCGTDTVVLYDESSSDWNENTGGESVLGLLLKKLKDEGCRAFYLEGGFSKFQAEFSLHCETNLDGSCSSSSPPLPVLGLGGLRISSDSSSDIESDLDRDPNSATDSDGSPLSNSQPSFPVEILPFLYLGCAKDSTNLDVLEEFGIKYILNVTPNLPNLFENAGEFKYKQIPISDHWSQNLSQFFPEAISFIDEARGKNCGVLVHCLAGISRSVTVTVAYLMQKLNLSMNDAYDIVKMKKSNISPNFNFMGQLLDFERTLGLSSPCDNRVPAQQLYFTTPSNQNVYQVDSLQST
Sequence of Alpha-2C adrenergic receptor (Homo sapiens) (P18825 whole entry, looked up): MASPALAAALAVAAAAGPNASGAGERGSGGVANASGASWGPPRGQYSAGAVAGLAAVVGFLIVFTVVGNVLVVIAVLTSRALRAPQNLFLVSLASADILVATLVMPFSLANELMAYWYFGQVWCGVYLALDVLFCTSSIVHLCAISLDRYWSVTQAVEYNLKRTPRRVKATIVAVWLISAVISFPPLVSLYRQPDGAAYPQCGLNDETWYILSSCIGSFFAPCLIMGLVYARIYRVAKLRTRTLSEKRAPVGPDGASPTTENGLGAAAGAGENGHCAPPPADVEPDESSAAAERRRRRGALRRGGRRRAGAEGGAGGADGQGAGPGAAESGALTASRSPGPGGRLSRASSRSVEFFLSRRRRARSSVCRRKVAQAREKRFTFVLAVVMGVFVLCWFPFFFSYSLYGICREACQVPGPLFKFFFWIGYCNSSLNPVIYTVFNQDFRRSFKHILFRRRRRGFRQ
Sequence of Muscarinic acetylcholine receptor M4 (Homo sapiens) (P08173 whole entry, looked up): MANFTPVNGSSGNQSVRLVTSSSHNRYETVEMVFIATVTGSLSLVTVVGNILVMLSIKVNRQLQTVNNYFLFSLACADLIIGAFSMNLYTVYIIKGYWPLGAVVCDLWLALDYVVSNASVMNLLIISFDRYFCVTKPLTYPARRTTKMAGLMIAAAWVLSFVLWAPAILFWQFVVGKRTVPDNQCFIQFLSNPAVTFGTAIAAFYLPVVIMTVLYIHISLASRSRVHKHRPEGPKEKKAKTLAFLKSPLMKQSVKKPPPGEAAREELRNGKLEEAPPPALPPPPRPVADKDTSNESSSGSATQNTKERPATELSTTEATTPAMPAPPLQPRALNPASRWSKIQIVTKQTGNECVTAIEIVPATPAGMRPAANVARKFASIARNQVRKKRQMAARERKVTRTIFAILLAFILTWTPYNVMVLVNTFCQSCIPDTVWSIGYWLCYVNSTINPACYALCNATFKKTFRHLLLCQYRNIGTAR

Turning to `CCCN(CCC)C(=O)CC(c1ccc(F)cc1)c1ccco1` (stereo not given), in [1], the cell count was 558. Also, the inhibition in assay [1] is -1.8% (inactive); in assay [3], -37.9% (inactive); in assay [5], 11.9% (inactive); in assay [11], 27.9% (inactive); in assay [12] it was 19.1% (inactive); in [13] it was 23% (inactive). In addition, in assay [2], the inhibition of aggregation was 24.6% (inactive). The nuclei count came to 92.6% in [2] and 108% in [3]. In addition, the z-score in assay [4] (setting [14]) is 0.533; in [4] (setting [15]), -0.963; in assay [4] (setting [16]) it was -0.846. For the same compound, the fluorescence slope in assay [6] was -0.467 (inactive); in [9] it was 0.00507 (inactive). In [7], the NADPH fluorescence slope was -2.2e-05 (inactive). Besides, the slope in [8] was 0.0041 (inactive). In [10], the result was inactive.

Consider `COC(=O)c1ccccc1NC(=O)CSc1nnc(-c2ccncc2)o1`, for which the cell count in assay [1] came out at 372. Also, the inhibition is -9.3% (inactive) in assay [1]; -75.9% (inactive) in assay [3]; 3.42% (inactive) in assay [5]; 4.81% (inactive) in [11]; 5.8% (inactive) in [12]; 19.8% (inactive) in [13]. The inhibition of aggregation in assay [2] was 3.1% (inactive). Also, the nuclei count in assay [2] stood at 99.2%; in assay [3] it was 128%. Also, the results for the z-score in assay [4] (setting [14]), in [4] (setting [15]) and in assay [4] (setting [16]) were 0.433, -0.668 and -1.26, respectively. Further, the fluorescence slope in assay [6] is -0.471 (inactive); in assay [9], 0.00541 (inactive). The NADPH fluorescence slope in assay [7] was -4.2e-05 (inactive). Besides, the slope in [8] was 0.00552 (inactive). Besides, in assay [10], the result was inactive.

For the compound `O=C(Nc1ccccc1C(=O)NCCCn1ccnc1)c1ccccc1`, in assay [1], the cell count worked out at 440. For the same compound, the inhibition in [1] is -10.6% (inactive); in assay [3] it was -58.9% (inactive); in assay [5], 3.97% (inactive); in assay [11], -14.6% (inactive); in [12], 12.2% (inactive); in assay [13], 22.1% (inactive). Moreover, in [2], the inhibition of aggregation is 9.5% (inactive). In addition, the nuclei count worked out at 110% in [2] and 90.3% in assay [3]. Further, the z-score in assay [4] (setting [14]) was 0.245; in [4] (setting [15]), 0.366; in assay [4] (setting [16]), -0.747. In addition, the fluorescence slope in assay [6] was -0.353 (inactive); in assay [9], 0.00574 (inactive). Also, the NADPH fluorescence slope in assay [7] is 1.7e-06 (inactive). Also, the slope in [8] was 0.00553 (inactive). Further, in assay [10], the result was inactive.

As for `CCN(CC)CCN1C(=O)C(=O)/C(=C(/O)c2c(C)[nH]c(C(=O)OC)c2C)C1c1ccco1` (stereo not given), in [1], the cell count worked out at 572. Besides, the inhibition in assay [1] was -11.8% (inactive); in [3], 26.1% (inactive); in assay [5], -11.9% (inactive); in assay [11], 4.53% (inactive); in [12] it was 4.22% (inactive); in assay [13] it was 6.98% (inactive). Also, the inhibition of aggregation in [2] was -5.3% (inactive). In addition, the nuclei count in [2] came out at 105%; in [3] it was 120%. Moreover, the z-score in [4] (setting [14]) was -1.72; in assay [4] (setting [15]), 1.35; in assay [4] (setting [16]), -0.00455. Further, the fluorescence slope is -0.473 (inactive) in assay [6] and 0.00487 (inactive) in assay [9]. In addition, the NADPH fluorescence slope in assay [7] was -1.4e-05 (inactive). In addition, the slope in assay [8] is 0.00421 (inactive). Besides, in assay [10], the compound was called inactive.

Turning to `CCN(CC)CCCN1C(=O)C(=O)/C(=C(/O)c2ccccc2)C1c1ccccn1` (stereo not given), the cell count in [1] came to 528. Also, the inhibition was -5.4% (inactive) in assay [1]; -45% (inactive) in [3]; 7.7% (inactive) in [5]; 8.25% (inactive) in assay [11]; 2.69% (inactive) in assay [12]; 1.93% (inactive) in assay [13]. The inhibition of aggregation in [2] was 5.1% (inactive). The nuclei count in assay [2] was determined as 104%; in assay [3] it was 121%. For the same compound, the z-score in [4] (setting [14]) was 0.55; in assay [4] (setting [15]), -1.39; in assay [4] (setting [16]), -0.0355. The fluorescence slope in assay [6] was -0.473 (inactive); in assay [9], 0.00518 (inactive). Also, the NADPH fluorescence slope in assay [7] is -3.7e-05 (inactive). In addition, in assay [8], the slope was 0.00741 (inactive). In addition, the call in assay [10] was inactive.
